Data: PMC9911399, “Two distinct binding modes provide the RNA-binding protein RbFox with extraordinary sequence specificity”
Where a chain is given by its changes, count along the chain named. In all, about 16,000 sequences were measured (“ka relative to ugcaugu”: median about 0.0091, highest 2% from about 0.032 on). Only a selection was taken, and the highest values are over-represented in it overall.

T1: RBFOX1 RRM (Homo sapiens, UniProt Q9NWB1 109-208)
T1 sequence: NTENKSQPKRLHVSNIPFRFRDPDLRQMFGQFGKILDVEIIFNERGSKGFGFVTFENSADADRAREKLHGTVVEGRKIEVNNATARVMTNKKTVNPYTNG

B1: AUAGGCC (DNA:RNA)
RNA: GGGAGACCGGAAUUCAGAUUGUCCAUAGGCCUUAAAUCCCGUCGUAGCCACCA
DNA 1: CAATCTGAATTCCGGTCTCCC
DNA 2: TGGTGGCTACGACGGGATT
B2: CCAGAGA (DNA:RNA)
RNA: B1 RNA with A25C, U26C, G29A, C30G, C31A
DNA 1: CAATCTGAATTCCGGTCTCCC
DNA 2: TGGTGGCTACGACGGGATT
B3: CUCCCAU (DNA:RNA)
RNA: B1 RNA with A25C, A27C, G28C, G29C, C30A, C31U
DNA 1: CAATCTGAATTCCGGTCTCCC
DNA 2: TGGTGGCTACGACGGGATT
B4: UUUCACC (DNA:RNA)
RNA: B1 RNA with A25U, A27U, G28C, G29A
DNA 1: CAATCTGAATTCCGGTCTCCC
DNA 2: TGGTGGCTACGACGGGATT
B5: CGGAUGA (DNA:RNA)
RNA: GGGAGACCGGAAUUCAGAUUGUCCCGGAUGAUUAAAUCCCGUCGUAGCCACCA
DNA 1: CAATCTGAATTCCGGTCTCCC
DNA 2: TGGTGGCTACGACGGGATT
B6: GGAUGAA (DNA:RNA)
RNA: B1 RNA with A25G, U26G, G28U, C30A, C31A
DNA 1: CAATCTGAATTCCGGTCTCCC
DNA 2: TGGTGGCTACGACGGGATT
B7: GGAAUGA (DNA:RNA)
RNA: B5 RNA with C25G, G27A
DNA 1: CAATCTGAATTCCGGTCTCCC
DNA 2: TGGTGGCTACGACGGGATT
B8: GUAAUGA (DNA:RNA)
RNA: B5 RNA with C25G, G26U, G27A
DNA 1: CAATCTGAATTCCGGTCTCCC
DNA 2: TGGTGGCTACGACGGGATT
B9: GGGAUGA (DNA:RNA)
RNA: B5 RNA with C25G
DNA 1: CAATCTGAATTCCGGTCTCCC
DNA 2: TGGTGGCTACGACGGGATT
B10: GAAAUGA (DNA:RNA)
RNA: B5 RNA with C25G, G26A, G27A
DNA 1: CAATCTGAATTCCGGTCTCCC
DNA 2: TGGTGGCTACGACGGGATT
B11: UCACGAG (DNA:RNA)
RNA: B1 RNA with A25U, U26C, G28C, C30A, C31G
DNA 1: CAATCTGAATTCCGGTCTCCC
DNA 2: TGGTGGCTACGACGGGATT
B12: GCGUGGA (DNA:RNA)
RNA: B5 RNA with C25G, G26C, A28U, U29G
DNA 1: CAATCTGAATTCCGGTCTCCC
DNA 2: TGGTGGCTACGACGGGATT
B13: GGAAGUG (DNA:RNA)
RNA: B1 RNA with A25G, U26G, G28A, C30U, C31G
DNA 1: CAATCTGAATTCCGGTCTCCC
DNA 2: TGGTGGCTACGACGGGATT
B14: AGGCACG (DNA:RNA)
RNA: B1 RNA with U26G, A27G, G28C, G29A, C31G
DNA 1: CAATCTGAATTCCGGTCTCCC
DNA 2: TGGTGGCTACGACGGGATT
B15: AGCCACG (DNA:RNA)
RNA: B1 RNA with U26G, A27C, G28C, G29A, C31G
DNA 1: CAATCTGAATTCCGGTCTCCC
DNA 2: TGGTGGCTACGACGGGATT
B16: UGGCACC (DNA:RNA)
RNA: B1 RNA with A25U, U26G, A27G, G28C, G29A
DNA 1: CAATCTGAATTCCGGTCTCCC
DNA 2: TGGTGGCTACGACGGGATT
B17: GGGCACG (DNA:RNA)
RNA: B5 RNA with C25G, A28C, U29A, G30C, A31G
DNA 1: CAATCTGAATTCCGGTCTCCC
DNA 2: TGGTGGCTACGACGGGATT
B18: GGGGCAC (DNA:RNA)
RNA: B1 RNA with A25G, U26G, A27G, G29C, C30A
DNA 1: CAATCTGAATTCCGGTCTCCC
DNA 2: TGGTGGCTACGACGGGATT
B19: UGGCAGA (DNA:RNA)
RNA: B5 RNA with C25U, A28C, U29A
DNA 1: CAATCTGAATTCCGGTCTCCC
DNA 2: TGGTGGCTACGACGGGATT
B20: UGGCACG (DNA:RNA)
RNA: B5 RNA with C25U, A28C, U29A, G30C, A31G
DNA 1: CAATCTGAATTCCGGTCTCCC
DNA 2: TGGTGGCTACGACGGGATT
B21: ACGUCGU (DNA:RNA)
RNA: B5 RNA with C25A, G26C, A28U, U29C, A31U
DNA 1: CAATCTGAATTCCGGTCTCCC
DNA 2: TGGTGGCTACGACGGGATT
B22: GGGCACC (DNA:RNA)
RNA: B1 RNA with A25G, U26G, A27G, G28C, G29A
DNA 1: CAATCTGAATTCCGGTCTCCC
DNA 2: TGGTGGCTACGACGGGATT
B23: AGGCACC (DNA:RNA)
RNA: B1 RNA with U26G, A27G, G28C, G29A
DNA 1: CAATCTGAATTCCGGTCTCCC
DNA 2: TGGTGGCTACGACGGGATT
B24: ACCACGU (DNA:RNA)
RNA: B5 RNA with C25A, G26C, G27C, U29C, A31U
DNA 1: CAATCTGAATTCCGGTCTCCC
DNA 2: TGGTGGCTACGACGGGATT
B25: GGCACGU (DNA:RNA)
RNA: B5 RNA with C25G, G27C, U29C, A31U
DNA 1: CAATCTGAATTCCGGTCTCCC
DNA 2: TGGTGGCTACGACGGGATT

Biological target: T1, RBFOX1 RRM
Test: EMSA; HiTS-Eq, 1 nM pool, 10 min; buffer printed only for the single-RNA assays: 10 mM Tris pH 7.5, 150 mM NaCl, 3.4 mM EDTA, 0.001% NP-40, 30 C
Details: tags: His6 N-terminal (pET28a); label: 5' 32P
Procedure, shortened: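 Relative association constants, normalised to the cognate motif, were derived by comparing read counts of each RNA species with those of the control reaction. The RNA sequenced was the free fraction, separated by 8% native PAGE after a 10 min equilibration in 50 µL of 1 nM 5′-radiolabelled RNA (7 randomized nucleotides) with increasing concentrations of purified wild-type or mutant RbFox RRM.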

Row | Binder | binding signal
1 | B1 | 0.0113 KA relative to UGCAUGU
2 | B2 | 0.0103 KA relative to UGCAUGU
3 | B3 | 0.00325 KA relative to UGCAUGU
4 | B4 | 0.00771 KA relative to UGCAUGU
5 | B5 | 0.0221 KA relative to UGCAUGU
6 | B6 | 0.0174 KA relative to UGCAUGU
7 | B7 | 0.0487 KA relative to UGCAUGU
8 | B8 | 0.0136 KA relative to UGCAUGU
9 | B9 | 0.0379 KA relative to UGCAUGU
10 | B10 | 0.0134 KA relative to UGCAUGU
11 | B11 | 0.0108 KA relative to UGCAUGU
12 | B12 | 0.0179 KA relative to UGCAUGU
13 | B13 | 0.0211 KA relative to UGCAUGU
14 | B14 | 0.0414 KA relative to UGCAUGU
15 | B15 | 0.00567 KA relative to UGCAUGU
16 | B16 | 0.0134 KA relative to UGCAUGU
17 | B17 | 0.0317 KA relative to UGCAUGU
18 | B18 | 0.0252 KA relative to UGCAUGU
19 | B19 | 0.0265 KA relative to UGCAUGU
20 | B20 | 0.0541 KA relative to UGCAUGU
21 | B21 | 0.00803 KA relative to UGCAUGU
22 | B22 | 0.0223 KA relative to UGCAUGU
23 | B23 | 0.00933 KA relative to UGCAUGU
24 | B24 | 0.00412 KA relative to UGCAUGU
25 | B25 | 0.0321 KA relative to UGCAUGU
